PKA-R2B activ: activators of PKA-R2B holoenzyme, primary screen, biochemical, fluorescence polarization, Cy5-IP20, human; activation, % at 11.4 µM; PKA-R2B holoenzyme dissociation; R2B truncated from residue 108, S112A mutant; 0% DMSO only, 100% 113 µM cGMP; cAMP-dependent protein kinase catalytic subunit beta (Homo sapiens) + cAMP-dependent …; 0.079% of 340,000 active;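 active means activation above a cutoff set at the mean over all compounds plus 3 SD, cut at about 18% in these data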;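 further: higher means more holoenzyme dissociation and a rise in polarization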
ATG4B inhibitor: ATG4B protease inhibitors, primary screen, biochemical, fluorescence, uHTS. ATG4B cleavage of LC3-PLA2, NBD-HPC fluorescence, 1 h. AID 504462, 2011. inhibition, % at 8.33 µM. Cysteine protease ATG4B (Homo sapiens), Q9Y4P1. 0.51% of 340,000 active; in the data active means inhibition above about 40%
NRP1-CendR mod: modulators of CendR peptide binding to NRP-1, primary screen, biochemical, fluorescence polarization, uHTS | Neuropilin-1 (Homo sapiens), O14786 | FAM-RPARPAR peptide binding to NRP-1 | inhibition, % at 25 µM | 0.85% of 360,000 active | AID 602438, 2012;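 active means inhibition or corrected inhibition above about 18%, plus a signal ratio from 0.5 to 1.5, limit read from the data, passing the limit was not always enough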
VLA-4 inh: inhibition in human VLA-4 binding assay, primary screen, VLA-4 allosteric modulator project, MLPCN library, flow cytometry, VLA-4 expressing cells | Integrin alpha-4 (Homo sapiens), P13612 | ligand binding flow cytometry | 0.2% of 330,000 active | AID 2557, 2010 | inhibition, % (about 7 µM as worked out from the volumes in the protocol); in the data active means inhibition above about 50%
Target sequence (P13612 whole entry, looked up): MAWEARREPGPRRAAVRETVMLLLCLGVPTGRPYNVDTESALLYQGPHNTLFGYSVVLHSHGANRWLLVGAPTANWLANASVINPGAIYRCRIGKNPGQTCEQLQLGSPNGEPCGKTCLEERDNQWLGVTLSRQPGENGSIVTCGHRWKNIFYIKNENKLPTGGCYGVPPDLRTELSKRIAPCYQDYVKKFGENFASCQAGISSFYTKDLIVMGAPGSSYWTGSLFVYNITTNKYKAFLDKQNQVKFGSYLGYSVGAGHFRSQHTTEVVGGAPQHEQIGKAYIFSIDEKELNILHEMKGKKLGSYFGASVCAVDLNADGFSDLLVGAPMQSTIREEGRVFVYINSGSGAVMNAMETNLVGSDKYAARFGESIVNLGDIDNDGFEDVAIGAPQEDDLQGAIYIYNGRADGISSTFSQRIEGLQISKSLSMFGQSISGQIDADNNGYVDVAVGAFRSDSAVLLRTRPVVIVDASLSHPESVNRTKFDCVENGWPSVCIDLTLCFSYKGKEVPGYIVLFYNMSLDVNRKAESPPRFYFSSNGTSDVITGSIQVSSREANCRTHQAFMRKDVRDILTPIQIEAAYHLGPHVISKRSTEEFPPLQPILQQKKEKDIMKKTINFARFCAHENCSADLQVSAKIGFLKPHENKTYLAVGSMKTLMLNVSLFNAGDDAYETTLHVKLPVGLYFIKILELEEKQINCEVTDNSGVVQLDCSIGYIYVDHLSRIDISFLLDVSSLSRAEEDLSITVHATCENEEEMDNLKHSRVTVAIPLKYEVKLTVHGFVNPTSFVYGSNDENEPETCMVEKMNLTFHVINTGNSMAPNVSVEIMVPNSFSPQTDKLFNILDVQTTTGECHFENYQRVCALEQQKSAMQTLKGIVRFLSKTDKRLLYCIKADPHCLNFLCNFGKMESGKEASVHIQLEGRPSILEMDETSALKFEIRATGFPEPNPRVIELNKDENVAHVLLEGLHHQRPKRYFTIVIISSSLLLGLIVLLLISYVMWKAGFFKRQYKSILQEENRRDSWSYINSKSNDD
PKA-R1A act: activators of PKA-R1A holoenzyme, primary screen, biochemical, fluorescence polarization, Cy5-IP20, bovine R1A, mouse PKAc. cAMP-dependent protein kinase type I-alpha regulatory subunit (Bos taurus) + …. PKA-R1A dissociation; scaled: DMSO 0%, 113 µM cGMP 100%. activation, % at 11.4 µM. 0.083% of 340,000 active. AID 504707, 2011;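 active means percent activation above the mean of all tested compounds plus 3 SD, cut at about 19% in these data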;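 further: higher means more PKAc released from R1A so a rise in polarization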
An asterisk follows results filed as active; · = no result shown. This is a sample that favours compounds with a hit; in the whole collection about 1.6% have one here.

SMILES	PKA-R2B activ	ATG4B inhibitor	NRP1-CendR mod	VLA-4 inh	PKA-R1A act
CSCc1cc(C(=O)NCCN2CCOCC2)c(N)s1	·	·	-37	·	·
O=C(COC(=O)C1=COCCO1)Nc1ccc(OC(F)F)cc1	1	-3	27*	5	-6
Cc1c(Cl)cnc(NC(=O)COC(=O)CNC(=O)c2ccccc2)c1Cl	-5	7	-8	-5	-3
OC(CCc1ccncc1)COc1ccccc1 (stereo not drawn)	3	-16	20*	31	-3
CC(=O)Nc1ccc2nc3c(=O)n(C)c(=O)n(C)c3nc2c1	-3	-2	42*	-7	-10
CCc1n[nH]c(=S)n1/N=C/c1cc(OC)cc([N+](=O)[O-])c1O	-3	1	47*	4	-14
O=C(Nc1cccc(S(=O)(=O)C(F)(F)F)c1)[C@H]1C[C@H](O)[C@@H](CO)O1	·	·	-1	·	·
COc1ccc(C(=O)NC2CCN(C(=S)Nc3ccccc3C)CC2)cc1	-2	-7	19*	-2	8
Fc1cccc(Cc2c(-c3ccco3)nc3c(Cl)cc(C(F)(F)F)cn23)c1	·	·	-18	·	·
O=C(N[C@@H](Cc1ccccc1)C(=O)OCc1ccccc1)c1nc[nH]c1C(=O)NC(c1ccccc1)c1ccccc1	-6	-1	27*	·	-3
COc1ccccc1C(=O)NC(CCSC)C(=O)NCc1ccccn1 (stereo not drawn)	8	0	2	1	-5
Cn1cccc1C1Nc2ccccc2NC2=C1C(=O)CC(C)(C)C2 (stereo not drawn)	3	-2	22*	13	-1
Cc1ccc(/C=N/NC(=O)CSc2nnc(-c3ccc(Cl)cc3)n2-c2ccccc2)o1	7	-27	43*	8	8
CCOc1ccc(C(=O)Nc2cccc(C(=O)O)c2)cc1Cl	-9	17	1	3	12
Cc1ccsc1C(=O)OCC(=O)Nc1c(C)n(C)n(-c2ccccc2)c1=O	-3	-5	5	23	-4
C[C@H](CO)N1C[C@H](C)[C@@H](CN(C)S(=O)(=O)c2ccccc2)Oc2ccc(NC(=O)Cc3ccccc3)cc2C1=O	3	-6	24*	7	-12
CCOC(=O)Nc1nnc(-c2cccc(OC)c2)s1	-6	1	26*	-18	-7
O=C(Cn1c(NCCCO)nc2ccccc21)c1ccc(Cl)cc1	9	-4	4	0	7
N=c1c(S(=O)(=O)c2ccc(F)cc2)cc2c(=O)n3ccccc3nc2n1CC1CCCO1 (stereo not drawn)	1	0	7	-7	4
CC1(C)N=C(N)N=C(N)N1c1ccc(CCCCc2ccccc2)cc1	0	·	2	·	5
CCc1cccc(NC(=O)c2cc(OC)c(OC)c(OC)c2)c1	-7	-9	-2	-2	1
Cc1cc(C)n(-c2ccc(C(=O)Nc3nnc(C4CC4)s3)cc2)n1	1	-1	26*	-16	0
COC(=O)c1ccn(C(=O)c2ccc(Cl)cc2)n1	4	-6	28*	5	-1
O=C(COC(=O)/C=C/c1ccc([N+](=O)[O-])cc1)NC1CCCCC1	-7	8	15	4	-5
COc1cccc(C2CC(c3ccccc3Cl)n3ncnc3N2)c1 (stereo not drawn)	-7	7	30*	21	1
C(=C\c1ccccc1)/CN1CCN(C(c2nnnn2Cc2ccccc2)C2CC2)CC1 (stereo not drawn)	·	·	12	·	·
Cc1ccccc1C1=NC(c2ccc(F)cc2F)ON1 (stereo not drawn)	-1	-3	22*	-11	-1
Cc1ccc(Nc2nc(C)c(CCC(C)C)c(=O)[nH]2)cc1	7	-9	5	7	0
Cc1occc1C(=O)NNC(=O)CN1C(=O)NC(C)(c2ccccc2)C1=O (stereo not drawn)	-10	-4	5	-1	-4
CCOC(=O)C1=C(C)NC2=C(C(=O)CCC2)C1c1cn(Cc2ccc(Cl)cc2Cl)nc1-c1ccccc1 (stereo not drawn)	3	-8	25*	4	-4
